Structures can show the parent of a compound that is named as a salt.
System: MDA-MB-468
Test: phospho-S6 immunofluorescence (DAPI-normalised), per-plate z-score; higher = higher phospho-S6 signal (less pathway suppression)
Settings: 24 h
Method: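 GPCR-targeted compound library (MedChemExpress HY-L006) tested on MDA-MB-468 PTEN-null TNBC cells in 384-well plates at 0.1, 1 or 10 uM, combined with vehicle, GDC0941 450 nM or lapatinib 1 uM, for 24 h. Phospho-S6 (S240/244) immunofluorescence normalised to DAPI and expressed as a per-plate z-score; values are the mean of biological triplicates.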

SMILES: O=C1c2cccc3c2[C@H](CCC3)CN1[C@@H]1CN2CCC1CC2 [Palonosetron (Hydrochloride)] (compound 10 µM)
- phospho-S6 immunofluorescence (z-score) (co-treatment: GDC0941 450 nM): -0.7
- phospho-S6 immunofluorescence (z-score) (co-treatment: lapatinib 1 uM): 0.4
- phospho-S6 immunofluorescence (z-score) (co-treatment: vehicle): -0.33

SMILES: O=c1cc(CN2CCOCC2)occ1OCCCCCSc1ccnc2cc(C(F)(F)F)ccc12 (compound 10 µM)
- phospho-S6 immunofluorescence (z-score) (co-treatment: GDC0941 450 nM): -2.93
- phospho-S6 immunofluorescence (z-score) (co-treatment: lapatinib 1 uM): -3.04
- phospho-S6 immunofluorescence (z-score) (co-treatment: vehicle): -3.82

SMILES: CCC(=O)O[C@]1(C(=O)CCl)[C@@H](C)C[C@H]2[C@@H]3CCC4=CC(=O)C=C[C@]4(C)[C@@]3(F)[C@@H](O)C[C@@]21C [Clobetasol propionate] (compound 10 µM)
- phospho-S6 immunofluorescence (z-score) (co-treatment: GDC0941 450 nM): -0.19
- phospho-S6 immunofluorescence (z-score) (co-treatment: lapatinib 1 uM): -0.09
- phospho-S6 immunofluorescence (z-score) (co-treatment: vehicle): 0.7

SMILES: CCN(CCCc1ccccc1)CCCc1ccccc1 [Alverine (citrate)] (compound 10 µM)
- phospho-S6 immunofluorescence (z-score) (co-treatment: GDC0941 450 nM): -0.52
- phospho-S6 immunofluorescence (z-score) (co-treatment: lapatinib 1 uM): -1.04
- phospho-S6 immunofluorescence (z-score) (co-treatment: vehicle): 0.02

SMILES: Cc1c(CC(=O)O)c2cccnc2n1Cc1ccc(S(C)(=O)=O)cc1C(F)(F)F [Fevipiprant] (compound 10 µM)
- phospho-S6 immunofluorescence (z-score) (co-treatment: GDC0941 450 nM): -2.62
- phospho-S6 immunofluorescence (z-score) (co-treatment: lapatinib 1 uM): -1.74
- phospho-S6 immunofluorescence (z-score) (co-treatment: vehicle): -0.9

SMILES: NC[C@H](O)c1ccc(O)c(O)c1 [Norepinephrine (bitartrate monohydrate)] (compound 10 µM)
- phospho-S6 immunofluorescence (z-score) (co-treatment: GDC0941 450 nM): 0.52
- phospho-S6 immunofluorescence (z-score) (co-treatment: lapatinib 1 uM): 1.81
- phospho-S6 immunofluorescence (z-score) (co-treatment: vehicle): 0.17

SMILES: CCCCC(=O)N(Cc1ccc(-c2ccccc2-c2nnn[nH]2)cc1)[C@H](C(=O)O)C(C)C [Valsartan] (compound 10 µM)
- phospho-S6 immunofluorescence (z-score) (co-treatment: GDC0941 450 nM): 0.04
- phospho-S6 immunofluorescence (z-score) (co-treatment: lapatinib 1 uM): 0.5
- phospho-S6 immunofluorescence (z-score) (co-treatment: vehicle): 0.13

SMILES: COc1ccc2c(c1OC)C(=O)O[C@@H]2[C@H]1c2c(cc3c(c2OC)OCO3)CCN1C [Noscapine] (compound 10 µM)
- phospho-S6 immunofluorescence (z-score) (co-treatment: GDC0941 450 nM): 0.49
- phospho-S6 immunofluorescence (z-score) (co-treatment: lapatinib 1 uM): 0.12
- phospho-S6 immunofluorescence (z-score) (co-treatment: vehicle): 0.47

SMILES: C[C@]12CCC(=O)C=C1CC[C@@H]1[C@@H]2[C@@H](O)C[C@@]2(C)[C@H]1CC[C@]2(O)C(=O)CO [Hydrocortisone] (compound 10 µM)
- phospho-S6 immunofluorescence (z-score) (co-treatment: GDC0941 450 nM): -4.8
- phospho-S6 immunofluorescence (z-score) (co-treatment: lapatinib 1 uM): -4.13
- phospho-S6 immunofluorescence (z-score) (co-treatment: vehicle): -2.96

SMILES: CC(C(=O)Nc1cc(C#N)ccc1CCCC(=O)O)c1ccc(F)c2ccccc12 (centres undefined) (compound 10 µM)
- phospho-S6 immunofluorescence (z-score) (co-treatment: GDC0941 450 nM): -3.03
- phospho-S6 immunofluorescence (z-score) (co-treatment: lapatinib 1 uM): -2.8
- phospho-S6 immunofluorescence (z-score) (co-treatment: vehicle): -0.03

SMILES: CN(C)CCOC(C)(c1ccccc1)c1ccccn1 (centres undefined) [Doxylamine (succinate)] (compound 10 µM)
- phospho-S6 immunofluorescence (z-score) (co-treatment: GDC0941 450 nM): 0.33
- phospho-S6 immunofluorescence (z-score) (co-treatment: lapatinib 1 uM): -0.64
- phospho-S6 immunofluorescence (z-score) (co-treatment: vehicle): 0.58

SMILES: COc1cc2c(NC3CCN(C(C)C)CC3)nc(N3CCC(F)(F)CC3)nc2cc1OCCCN1CCCC1 (compound 10 µM)
- phospho-S6 immunofluorescence (z-score) (co-treatment: GDC0941 450 nM): 1.81
- phospho-S6 immunofluorescence (z-score) (co-treatment: lapatinib 1 uM): 3.34
- phospho-S6 immunofluorescence (z-score) (co-treatment: vehicle): 1.97

SMILES: CN1CCN(c2cc(-c3ccccc3)nc(N)n2)CC1 (compound 10 µM)
- phospho-S6 immunofluorescence (z-score) (co-treatment: GDC0941 450 nM): 0.39
- phospho-S6 immunofluorescence (z-score) (co-treatment: lapatinib 1 uM): 0.06
- phospho-S6 immunofluorescence (z-score) (co-treatment: vehicle): 1.14

SMILES: CC(=O)[C@H]1CC[C@H]2[C@@H]3CC=C4C[C@@H](O)CC[C@]4(C)[C@H]3CC[C@]12C [Pregnenolone] (compound 10 µM)
- phospho-S6 immunofluorescence (z-score) (co-treatment: GDC0941 450 nM): 1.58
- phospho-S6 immunofluorescence (z-score) (co-treatment: lapatinib 1 uM): 1.58
- phospho-S6 immunofluorescence (z-score) (co-treatment: vehicle): 0.85

SMILES: CC(C)NCC(O)COc1cccc2ccccc12 (centres undefined) [Propranolol (hydrochloride)] (compound 10 µM)
- phospho-S6 immunofluorescence (z-score) (co-treatment: GDC0941 450 nM): 0.53
- phospho-S6 immunofluorescence (z-score) (co-treatment: lapatinib 1 uM): 0.73
- phospho-S6 immunofluorescence (z-score) (co-treatment: vehicle): 0.21

SMILES: CC(C)N(CCCCOCC(=O)NS(C)(=O)=O)c1cnc(-c2ccccc2)c(-c2ccccc2)n1 (compound 10 µM)
- phospho-S6 immunofluorescence (z-score) (co-treatment: GDC0941 450 nM): 0.87
- phospho-S6 immunofluorescence (z-score) (co-treatment: lapatinib 1 uM): 0.26
- phospho-S6 immunofluorescence (z-score) (co-treatment: vehicle): -0.38

SMILES: OC[C@@H](O)CN1CCN(c2ccccc2)CC1 [Levodropropizine] (compound 10 µM)
- phospho-S6 immunofluorescence (z-score) (co-treatment: GDC0941 450 nM): -0.63
- phospho-S6 immunofluorescence (z-score) (co-treatment: lapatinib 1 uM): 0.66
- phospho-S6 immunofluorescence (z-score) (co-treatment: vehicle): -0.68

SMILES: Cc1cc(C(C)(C)C)c(O)c(C)c1CC1=NCCN1 [Oxymetazoline (hydrochloride)] (compound 10 µM)
- phospho-S6 immunofluorescence (z-score) (co-treatment: GDC0941 450 nM): 0.28
- phospho-S6 immunofluorescence (z-score) (co-treatment: lapatinib 1 uM): -0.17
- phospho-S6 immunofluorescence (z-score) (co-treatment: vehicle): -0.03

SMILES: CN(C)CCOC(C)(c1ccccc1)c1ccc(Cl)cc1 (centres undefined) [Chlorphenoxamine] (compound 10 µM)
- phospho-S6 immunofluorescence (z-score) (co-treatment: GDC0941 450 nM): -4.26
- phospho-S6 immunofluorescence (z-score) (co-treatment: lapatinib 1 uM): -7.36
- phospho-S6 immunofluorescence (z-score) (co-treatment: vehicle): -4.5

SMILES: CN(C)CCOC(c1ccccc1)c1ccccc1.Cn1c(=O)c2[nH]c(Cl)nc2n(C)c1=O [Dimenhydrinate] (compound 10 µM)
- phospho-S6 immunofluorescence (z-score) (co-treatment: GDC0941 450 nM): -1.22
- phospho-S6 immunofluorescence (z-score) (co-treatment: lapatinib 1 uM): 0.01
- phospho-S6 immunofluorescence (z-score) (co-treatment: vehicle): -0.02

SMILES: CCCN(CCc1cccs1)[C@H]1CCc2c(O)cccc2C1 [Rotigotine (Hydrochloride)] (compound 10 µM)
- phospho-S6 immunofluorescence (z-score) (co-treatment: GDC0941 450 nM): -0.16
- phospho-S6 immunofluorescence (z-score) (co-treatment: lapatinib 1 uM): 0.3
- phospho-S6 immunofluorescence (z-score) (co-treatment: vehicle): -0.63

SMILES: CC#C[C@]1(O)CC[C@H]2[C@@H]3CCC4=CC(=O)CCC4=C3[C@@H](c3ccc(N(C)C)cc3)C[C@@]21C [Mifepristone] (compound 10 µM)
- phospho-S6 immunofluorescence (z-score) (co-treatment: GDC0941 450 nM): -2.47
- phospho-S6 immunofluorescence (z-score) (co-treatment: lapatinib 1 uM): 1.14
- phospho-S6 immunofluorescence (z-score) (co-treatment: vehicle): -0.01

SMILES: C[C@@H]1C[C@H]2[C@@H]3CCC4=CC(=O)C=C[C@]4(C)[C@@]3(F)[C@@H](O)C[C@]2(C)[C@@]1(O)C(=O)CO [Dexamethasone] (compound 10 µM)
- phospho-S6 immunofluorescence (z-score) (co-treatment: GDC0941 450 nM): 0.1
- phospho-S6 immunofluorescence (z-score) (co-treatment: lapatinib 1 uM): 0.34
- phospho-S6 immunofluorescence (z-score) (co-treatment: vehicle): 1.02
